Screen size: about 5,500 compounds; about 2,000 (36%) were called active. About 18% were inconclusive and are not listed. No stated cut-off is given here; in the data, active means normalized growth mostly below about 0.91 (no sharp cut-off); inconclusive means no clear call, values can overlap the other calls; inactive means mostly above about 0.92. This is one part of the list.
Test: chemical genetic growth profiling, strain panel (AID 1159580);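 further: tested at 20 µM; growth read once vehicle control cultures reached saturation at 30 °C; 1 = growth at the plate median or of vehicle wells; lower values mean less growth of the strain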
Settings: growth OD

Measured: normalized growth

CC(C)c1nc(N(C)S(C)(=O)=O)nc(-c2ccc(F)cc2)c1/C=C/[C@@H](O)C[C@@H](O)CC(=O)O
inactive: S. cerevisiae deletion strains, locus YJR075W, strain HOC1, active compounds read low 0.996 | S. cerevisiae deletion strains, locus YKL009W, strain mrt4, active compounds read low 1.01 | S. cerevisiae deletion strains, locus YKL068W, active compounds read low 1.03 | S. cerevisiae deletion strains, locus YKL085W, strain MDH1 (second series), active compounds read low 0.992 | S. cerevisiae deletion strains, locus YKL085W, strain MDH1, active compounds read low 0.992 | S. cerevisiae deletion strains, locus YKL160W, strain elf1, active compounds read low 0.994 | S. cerevisiae deletion strains, locus YKL190W, strain CNB1, active compounds read low 1.01 | S. cerevisiae deletion strains, locus YKR001C, strain vps1, active compounds read low 1.03 | S. cerevisiae deletion strains, locus YKR026C, strain gcn3, active compounds read low 1.02 | S. cerevisiae deletion strains, locus YKR091W, strain srl3, active compounds read low 1.01 | S. cerevisiae deletion strains, locus YLL001W, strain dnm1, active compounds read low 1.03 | S. cerevisiae deletion strains, locus YLL026W, active compounds read low 1.01 | S. cerevisiae deletion strains, locus YLR027C, strain aat2, active compounds read low 1.01 | S. cerevisiae deletion strains, locus YLR039C, strain RIC1, active compounds read low 1.31 | S. cerevisiae deletion strains, locus YLR058C, strain SHM2, active compounds read low 1 | S. cerevisiae deletion strains, locus YLR102C, strain apc9, active compounds read low 1.02 | S. cerevisiae deletion strains, locus YLR221C, strain rsa3, active compounds read low 1.06 | S. cerevisiae deletion strains, locus YLR258W, strain gsy2, active compounds read low 1.01 | S. cerevisiae deletion strains, locus YLR262C, strain YPT6 (second series), active compounds read low 1.1 | S. cerevisiae deletion strains, locus YLR262C, strain YPT6, active compounds read low 1.26 | S. cerevisiae deletion strains, locus YLR268W, strain sec22, active compounds read low 0.994 | S. cerevisiae deletion strains, locus YLR320W, strain mms22, active compounds read low 1.01 | S. cerevisiae deletion strains, locus YLR330W, strain CHS5, active compounds read low 0.999 | S. cerevisiae deletion strains, locus YLR342W, strain FKS1 (second series), active compounds read low 1.03 | S. cerevisiae deletion strains, locus YLR342W, strain FKS1, active compounds read low 1.03 | S. cerevisiae deletion strains, locus YLR357W, strain rsc2, active compounds read low 0.994 | S. cerevisiae deletion strains, locus YLR370C, strain arc18, active compounds read low 1.03 | S. cerevisiae deletion strains, locus YLR371W, strain rom2, active compounds read low 1.01 | S. cerevisiae deletion strains, locus YLR384C, strain iki3, active compounds read low 1 | S. cerevisiae deletion strains, locus YLR418C, strain cdc73, active compounds read low 1 | S. cerevisiae deletion strains, locus YML016C, strain PPZ1, active compounds read low 0.999 | S. cerevisiae deletion strains, locus YML032C, strain rad52, active compounds read low 1.01 | S. cerevisiae deletion strains, locus YML120C, strain ndi1, active compounds read low 1.02 | S. cerevisiae deletion strains, locus YML124C, strain tub3, active compounds read low 0.997 | S. cerevisiae deletion strains, locus YMR058W, strain fet3, active compounds read low 1.02 | S. cerevisiae deletion strains, locus YMR078C, strain ctf18, active compounds read low 1.01 | S. cerevisiae deletion strains, locus YMR125W, strain sto1, active compounds read low 1.02 | S. cerevisiae deletion strains, locus YMR129W, active compounds read low 1.04 | S. cerevisiae deletion strains, locus YMR205C, strain PFK2, active compounds read low 1.02 | S. cerevisiae deletion strains, locus YMR223W, strain ubp8, active compounds read low 1.01 | S. cerevisiae deletion strains, locus YMR231W, strain pep5, active compounds read low 0.958 | S. cerevisiae deletion strains, locus YMR263W, strain SAP30, active compounds read low 0.994 | S. cerevisiae deletion strains, locus YMR307W, strain GAS1, active compounds read low 1.01 | S. cerevisiae deletion strains, locus YNL067W, strain RPL9B, active compounds read low 0.989 | S. cerevisiae deletion strains, locus YNL071W, strain lat1, active compounds read low 1.01 | S. cerevisiae deletion strains, locus YNL128W, strain TEP1, active compounds read low 0.988 | S. cerevisiae deletion strains, locus YNL153C, strain GIM3, active compounds read low 0.989 | S. cerevisiae deletion strains, locus YNL209W, strain ssb2, active compounds read low 1.02 | S. cerevisiae deletion strains, locus YNL233W, strain BNI4, active compounds read low 0.988 | S. cerevisiae deletion strains, locus YNL248C, strain rpa49, active compounds read low 1.02 | S. cerevisiae deletion strains, locus YNL250W, strain rad50, active compounds read low 0.982 | S. cerevisiae deletion strains, locus YNL271C, strain bni1, active compounds read low 0.976 | S. cerevisiae deletion strains, locus YNL298W, strain CLA4, active compounds read low 1.02 | S. cerevisiae deletion strains, locus YNL307C, strain MCK1, active compounds read low 1.02 | S. cerevisiae deletion strains, locus YNL322C, strain KRE1 (second series), active compounds read low 1.03 | S. cerevisiae deletion strains, locus YNL322C, strain KRE1, active compounds read low 1 | S. cerevisiae deletion strains, locus YNR049C, strain mso1, active compounds read low 1.02 | S. cerevisiae deletion strains, locus YNR052C, strain pop2, active compounds read low 0.929 | S. cerevisiae deletion strains, locus YOL006C, strain TOP1, active compounds read low 1.01 | S. cerevisiae deletion strains, locus YOL012C, strain htz1 0.882 | S. cerevisiae deletion strains, locus YOL147C, strain pex11, active compounds read low 1.01 | S. cerevisiae deletion strains, locus YOR001W, strain rrp6, active compounds read low 1.01 | S. cerevisiae deletion strains, locus YOR061W, strain CKA2, active compounds read low 0.994 | S. cerevisiae deletion strains, locus YOR069W, strain VPS5, active compounds read low 1.01 | S. cerevisiae deletion strains, locus YOR070C, strain gyp1, active compounds read low 1.01 | S. cerevisiae deletion strains, locus YOR080W, strain dia2, active compounds read low 1.01 | S. cerevisiae deletion strains, locus YOR083W, strain WHI5, active compounds read low 0.996 | S. cerevisiae deletion strains, locus YOR106W, strain vam3, active compounds read low 1.02 | S. cerevisiae deletion strains, locus YOR136W, strain idh2, active compounds read low 1 | S. cerevisiae deletion strains, locus YOR144C, strain elg1, active compounds read low 1 | S. cerevisiae deletion strains, locus YOR184W, strain ser1, active compounds read low 0.997 | S. cerevisiae deletion strains, locus YOR265W, strain rbl2, active compounds read low 1.01 | S. cerevisiae deletion strains, locus YOR270C, strain vph1, active compounds read low 0.975 | S. cerevisiae deletion strains, locus YOR290C, strain snf2, active compounds read low 1 | S. cerevisiae deletion strains, locus YOR316C, strain cot1, active compounds read low 1.01 | S. cerevisiae deletion strains, locus YPL051W, strain arl3, active compounds read low 1.02 | S. cerevisiae deletion strains, locus YPL055C, strain LGE1, active compounds read low 0.998 | S. cerevisiae deletion strains, locus YPL078C, strain atp4, active compounds read low 1.02 | S. cerevisiae deletion strains, locus YPL106C, strain sse1, active compounds read low 1.03 | S. cerevisiae deletion strains, locus YPL240C, strain hsp82, active compounds read low 0.992 | S. cerevisiae deletion strains, locus YPL241C, strain CIN2, active compounds read low 1.01 | S. cerevisiae deletion strains, locus YPR119W, strain clb2, active compounds read low 0.998 | S. cerevisiae deletion strains, locus YPR141C, strain kar3, active compounds read low 1.01 | S. cerevisiae deletion strains, locus YPR163C, strain tif3, active compounds read low 1.01 | S. cerevisiae deletion strains, locus YPR167C, strain met16, active compounds read low 1 | S. cerevisiae deletion strains, strain wtn01, active compounds read low 1 | S. cerevisiae strains, strain wild type, active compounds read low 0.994
active: S. cerevisiae deletion strains, locus YLL041C, strain sdh2, active compounds read low 0.9 | S. cerevisiae deletion strains, locus YLR113W, strain HOG1, active compounds read low 0.232 | S. cerevisiae deletion strains, locus YNL183C, strain NPR1, active compounds read low 0.0704 | S. cerevisiae deletion strains, locus YOR231W, strain MKK1, active compounds read low 0.124 | S. cerevisiae deletion strains, locus YPL256C, strain CLN2, active compounds read low 0.162
